According to PubChem BioAssay AID720605 (Broad Institute, 2013):
Potency and affinity values are given separately. The source made the active and inactive calls.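 How the source made its calls: active means cell viability signal falls with a fitted half-maximal concentration within twice the top dose at all three treatment times; inconclusive means treatment times give differing calls; inactive means every treatment time called inactive.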

Experiment: U-251 glioblastoma cell viability loss, dose response, HRAS target identification, Alamar Blue fluorescence, 8/24/48 h, dry powder (AID 720605)
Conditions: U-251 glioblastoma viability, 8-48 h; series mostly up to 35 µM

Structure (SMILES) | outcome
CCC(=O)N(c1ccc(OC)c(Cl)c1)C(C(=O)NCCc1ccccc1)c1cccs1 (configuration not stated) | inactive
Cc1onc(C(=O)N2CCN(C(c3ccncc3)c3ccncc3)CC2)c1[N+](=O)[O-] | inactive
